The source of these data is PubChem BioAssay (NCI).

About 83,000 compounds went through this panel and 20% of them were active in at least one assay; those are over-represented in the sample as a whole.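 96-well plates, one dose, 48 hours. Percent growth reported; active if below 10.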 Values without a mark were called inactive. Active and inactive are the calls of the source.

Test in all cases: NCI-60 one-dose screen, 48 h (100 = growth as untreated, 0 = no growth, -100 = all killed)
What all share (details): 10 µM unless noted

For experiment [1], the system named is DU-145 prostate.
Experiment [2] concerns K-562 leukemia.
Experiment [3] has as its system MALME-3M melanoma.
The test system of experiment [4] is MDA-MB-231 breast.
Experiment [5] relates to RXF 393 renal.
The subject of experiment [6] is SF-268 CNS.
Experiment [7] relates to SF-295 CNS.
The subject of experiment [8] is SF-539 CNS.
Experiment [9] relates to UACC-257 melanoma.
For experiment [10], the system named is M14 melanoma.
For experiment [11], the system named is HCT-15 colon.
The test system of experiment [12] is HT29 colon.
The subject of experiment [13] is SNB-75 CNS.
Experiment [14] concerns SNB-19 CNS.
Experiment [15] concerns U251 CNS.
Experiment [16] relates to PC-3 prostate.
Experiment [17] deals with SK-MEL-5 melanoma.
Experiment [18] deals with UACC-62 melanoma.
In experiment [19] the test system is LOX IMVI melanoma.
For experiment [20], the system named is SK-MEL-28 melanoma.

Consider `NC(=NCCCOc1ccc(F)cc1)Nc1ccc(Cl)c(Cl)c1`, for which the growth is 80.2% in experiment [1]; 12.6% in experiment [2]; 98.1% in experiment [3]; 44% in experiment [4]; 68.6% in experiment [5]; 54.9% in experiment [6]. In addition, the growth in experiment [7] is 76.6%; in experiment [8], 79.1%; in [9], 77.2%; in experiment [10], 63.6%; in experiment [11] it was 75.6%; in experiment [12] it was 31.7%. Moreover, the growth in [13] was 57.8%; in experiment [14], 77%; in experiment [15], 69.8%; in experiment [16], 63.9%; in [17], 51.4%; in experiment [18], 78.6%. The growth in experiment [19] was 55.9%; in experiment [20] it was 94.3%.
For `COc1cc(Br)c(-c2nc(-c3ccccc3)c(-c3ccccc3)n2Cc2ccccc2)cc1OC`, the growth in [1] was 72.6%; in [2], 31.5%; in [3], 57.8%; in [4], 71.2%; in experiment [5] it was 72.2%; in [6], 67.9%. Further, the growth in experiment [7] was 34.5%; in experiment [8], 76%; in experiment [9] it was 59.2%; in experiment [10] it was 53.1%; in [11], 47.4%; in experiment [12], 32.3%. Also, the growth in experiment [13] is 86.7%; in experiment [14], 67.2%; in experiment [15], 64.1%; in experiment [16] it was 29.7%; in experiment [17], 54%; in [18], 53.1%. Further, the figures for the growth in [19] and in [20] were 61.3% and 91.1%, respectively.
In the case of `CN(C)c1ccc(/C=N/N=C(N)N)cc1`, the growth was 92.6% in experiment [1]; 40% in experiment [2]; 77% in experiment [3]; 75.8% in experiment [4]; 75.1% in experiment [5]; 87% in experiment [6]. Besides, the growth in [7] was 61.4%; in experiment [8] it was 90.9%; in [9] it was 72.4%; in experiment [10], 51.2%; in experiment [11], 49%; in [12] it was 26.4%. Besides, the growth in experiment [13] is 66.5%; in experiment [14], 74.2%; in experiment [15] it was 60.2%; in experiment [16], 83.8%; in experiment [17], 47.3%; in experiment [18], 72.7%. Besides, the growth in experiment [19] was 70.5%; in experiment [20] it was 81.7%.
As to `O=C(Nc1ccc(-n2ccc3c(NC(=O)c4ccccc4)ncnc32)cc1)c1cccc(C(F)(F)F)c1`, the growth in experiment [1] was 35.1%; in [2], 28.7%; in [3], 77.3%; in [4], 51.5%; in [5], 43.9%; in experiment [6], 38.9%. Moreover, the growth was 33.2% in experiment [7]; 35.5% in experiment [8]; 60.8% in experiment [9]; 30.9% in experiment [10]; 19.7% in experiment [11]; 22% in experiment [12]. Also, the growth is 63.9% in experiment [13]; 57.4% in experiment [14]; 27.3% in [15]; 43.7% in experiment [16]; 33.1% in experiment [17]; 25.4% in experiment [18]. Also, the growth in experiment [19] is 3.47% (active); in experiment [20], 71.2%.
In the case of `O=c1c2ccccc2sc2c(NCCN3CCOCC3)nc3ccccc3c12`, the growth is 56% in [1]; -11.7% (active) in [2]; 52.2% in experiment [3]; 28.9% in experiment [4]; 11.8% in experiment [5]; 66.9% in experiment [6]. For the same molecule, the growth in [7] was -7.24% (active); in experiment [8], 47.3%; in [9] it was 79.8%; in experiment [10], 5.59% (active); in [11], 27.1%; in experiment [12], 8.68% (active). For the same molecule, the growth in experiment [13] is 42.8%; in experiment [14] it was 79.3%; in experiment [15] it was 42.3%; in experiment [16] it was 43.2%; in experiment [17], 54.8%; in experiment [18] it was 33.3%. Also, the growth in experiment [19] is 5.67% (active); in experiment [20], 69.4%.
As to `CC(C)(C)OC(=O)NCc1cccc(N=C=S)c1`, the growth is 55.7% in experiment [1]; 37.3% in experiment [2]; 29.9% in experiment [3]; 75.4% in [4]; -15.7% (active) in experiment [5]; 47.2% in experiment [6]. Besides, the growth in experiment [7] was 21%; in experiment [8] it was 3.66% (active); in experiment [9], 39.4%; in experiment [10] it was 49.3%; in experiment [11], 38.9%; in experiment [12], 37.6%. In addition, the growth in [13] was 40.7%; in experiment [14] it was 77.1%; in [15] it was 58.3%; in experiment [16], 51.2%; in [17], 49.2%; in experiment [18] it was 14.2%. Further, the growth in [19] was 24.4%; in [20], 23.1%.
As to `CCOC(=O)c1cnc2c(OC)ccc(OC)c2c1Cl`, the growth was 118% in experiment [1]; 116% in experiment [2]; 98.3% in experiment [3]; 128% in experiment [4]; 115% in experiment [5]; 98.9% in experiment [6]. The growth is 110% in experiment [7]; 104% in experiment [8]; 101% in experiment [9]; 106% in [10]; 107% in experiment [11]; 117% in experiment [12]. In addition, the growth in [13] was 82.7%; in experiment [14], 114%; in experiment [15], 109%; in experiment [16], 93.6%; in [17], 107%; in [18] it was 109%. Also, the growth in experiment [19] was 91.1%; in experiment [20], 120%.
Consider `CNCCCOc1c(Br)cc(CCNC(=O)/C(Cc2cc(Br)c(OC)c(Br)c2)=N/O)cc1Br`, for which the growth was -5.03% (active) in experiment [1]; -51.2% (active) in experiment [2]; -78% (active) in experiment [3]; -69.8% (active) in [4]; -5.85% (active) in experiment [5]; 4.43% (active) in [6]. In addition, the growth in experiment [7] is -65.5% (active); in experiment [8] it was -73.9% (active); in experiment [9] it was -45.3% (active); in experiment [10], -76.7% (active); in experiment [11] it was -58.3% (active); in experiment [12] it was -48.2% (active). In addition, the growth was 8.28% (active) in experiment [13]; -23% (active) in experiment [14]; -84% (active) in experiment [15]; -40.4% (active) in [16]; -90.2% (active) in experiment [17]; -47% (active) in experiment [18]. Besides, the growth in experiment [19] was -80.1% (active); in experiment [20] it was -64.2% (active).
